The sample as a whole holds a higher share of hits than the screen did.
Dicer inh – inhibitors of Dicer pre-microRNA processing, primary screen, biochemical, cat-ELCCA, chemiluminescence. hit rate 6% among 47,000. Endoribonuclease Dicer (Homo sapiens), Q9UPY3. cat-ELCCA pre-miR-21 Dicer processing; active compounds read high. z-score at 25 µM. AID 1347074, 2019; in the data active means z-score above about 3, passing the limit was not always enough;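 further: higher signal means more uncleaved substrate so more Dicer inhibition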
Target sequence (Q9UPY3 whole entry, looked up): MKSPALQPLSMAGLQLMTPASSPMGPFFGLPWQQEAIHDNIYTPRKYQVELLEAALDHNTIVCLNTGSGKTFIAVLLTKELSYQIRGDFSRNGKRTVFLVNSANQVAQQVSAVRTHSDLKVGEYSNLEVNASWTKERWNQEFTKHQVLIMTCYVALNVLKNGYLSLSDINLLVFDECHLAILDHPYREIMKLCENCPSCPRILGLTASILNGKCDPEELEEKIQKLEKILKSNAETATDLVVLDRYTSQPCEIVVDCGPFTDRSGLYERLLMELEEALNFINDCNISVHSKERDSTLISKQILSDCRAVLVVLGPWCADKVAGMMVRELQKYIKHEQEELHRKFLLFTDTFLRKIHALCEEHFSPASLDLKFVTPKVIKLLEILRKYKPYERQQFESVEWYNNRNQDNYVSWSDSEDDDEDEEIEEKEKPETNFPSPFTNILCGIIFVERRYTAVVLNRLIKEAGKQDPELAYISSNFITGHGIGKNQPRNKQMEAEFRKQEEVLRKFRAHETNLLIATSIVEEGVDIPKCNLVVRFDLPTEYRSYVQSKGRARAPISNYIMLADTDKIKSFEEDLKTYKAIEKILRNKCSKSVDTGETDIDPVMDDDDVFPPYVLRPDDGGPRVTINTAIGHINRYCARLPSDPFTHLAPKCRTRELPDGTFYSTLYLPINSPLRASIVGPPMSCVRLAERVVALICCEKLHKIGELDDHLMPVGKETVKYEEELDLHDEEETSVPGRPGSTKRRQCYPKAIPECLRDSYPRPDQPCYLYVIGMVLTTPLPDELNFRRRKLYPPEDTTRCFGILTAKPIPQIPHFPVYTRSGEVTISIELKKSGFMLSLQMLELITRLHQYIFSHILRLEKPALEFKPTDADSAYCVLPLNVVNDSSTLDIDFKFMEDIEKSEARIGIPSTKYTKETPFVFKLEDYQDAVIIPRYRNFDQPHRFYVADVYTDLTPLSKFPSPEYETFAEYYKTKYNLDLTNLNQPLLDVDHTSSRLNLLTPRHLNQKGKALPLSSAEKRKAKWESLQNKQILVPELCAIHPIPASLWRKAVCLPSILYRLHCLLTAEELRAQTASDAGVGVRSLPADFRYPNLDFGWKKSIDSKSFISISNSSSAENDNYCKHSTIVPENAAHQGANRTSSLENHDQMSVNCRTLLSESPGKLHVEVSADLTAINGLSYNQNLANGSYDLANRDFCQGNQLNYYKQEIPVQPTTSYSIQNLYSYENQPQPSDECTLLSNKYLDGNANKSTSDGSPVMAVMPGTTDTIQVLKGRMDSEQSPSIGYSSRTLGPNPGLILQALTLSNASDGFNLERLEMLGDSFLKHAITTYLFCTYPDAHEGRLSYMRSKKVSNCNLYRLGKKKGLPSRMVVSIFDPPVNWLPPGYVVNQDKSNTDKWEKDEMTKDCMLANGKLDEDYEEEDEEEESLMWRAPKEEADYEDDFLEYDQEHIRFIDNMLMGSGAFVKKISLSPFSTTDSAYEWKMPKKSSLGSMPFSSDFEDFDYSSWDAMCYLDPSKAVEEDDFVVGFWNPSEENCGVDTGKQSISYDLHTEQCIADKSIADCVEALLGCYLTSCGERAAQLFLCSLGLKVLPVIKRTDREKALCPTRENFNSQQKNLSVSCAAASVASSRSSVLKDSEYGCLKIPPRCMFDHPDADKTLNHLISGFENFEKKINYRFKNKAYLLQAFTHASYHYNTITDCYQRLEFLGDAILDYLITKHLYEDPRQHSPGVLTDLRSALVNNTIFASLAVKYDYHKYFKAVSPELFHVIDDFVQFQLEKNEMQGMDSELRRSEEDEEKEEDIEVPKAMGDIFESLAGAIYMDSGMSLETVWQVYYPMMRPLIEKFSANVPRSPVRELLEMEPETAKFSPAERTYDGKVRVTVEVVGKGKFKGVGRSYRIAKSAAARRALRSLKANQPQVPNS
Large screens that a line does not name were inactive.

O=C1c2ccccc2C(=O)N1CN1CCN(C(c2ccccc2)c2ccccc2)CC1	none
O=C(NCCCn1ccnc1)C1CC(c2cccc(Br)c2)=NO1 (stereo unspecified)	Dicer inh 3.5
C=CCNc1nc2c(c(=O)[nH]c(=O)n2C)n1CC	Dicer inh 3.2
COC(Cn1c(-c2ccc(Cl)cc2)n[nH]c1=S)OC	none
COc1ccc(NC(=S)N2N=C3c4ccccc4CCC3C2c2ccc(F)cc2)cc1 (stereo unspecified)	none
CC1CCN(Cc2c(O)ccc3c2oc(=O)c2ccccc23)CC1	Dicer inh 3.5
O=C1CC(c2ccccc2)CC(=O)N1c1cccc2c1CCCC2	none
C/C(=N\NC(=O)CC#N)c1ccccc1	none
CCOC(=O)/C(C#N)=C/c1ccc([N+](=O)[O-])s1	none
Cc1ccc(C(=O)CSc2nc(N)c(C(=O)c3ccc(C)cc3)s2)cc1	none
COc1ccc(N(C(=O)Nc2ccccc2Cl)C(CC(=O)C2CC2)c2ccccc2)cc1 (stereo unspecified)	none
CCSCCOC(=O)C1=C(C)NC2=C(C(=O)CCC2)C1c1ccc(Cl)cc1 (stereo unspecified)	Dicer inh 4.2
Cc1ccc(S(=O)(=O)NNC(=S)Nc2c(Cl)cccc2Cl)cc1	none
CN1CCN(Cc2c(O)ccc3c(=O)c(-c4ccccc4)c(C(F)(F)F)oc23)CC1	none
O=c1oc(-c2ccco2)nc2cc(Cl)ccc12	none
CCOC(=O)C1=C(C)N=C2SCCC(=O)N2C1c1ccc(OC(C)=O)c(OC)c1 (stereo unspecified)	none
Clc1ccc2nc(-c3ccc(Cl)c(Cl)c3)cnc2c1	none
O=C(O)c1nn(-c2ccc(Cl)cc2Cl)c(=O)cc1O	none
CCCc1nnc(N2C(=O)c3oc4ccc(F)cc4c(=O)c3C2c2ccc(OCC)cc2)s1 (stereo unspecified)	none
Cc1cc(Cl)ccc1NC(=S)NNC(=O)c1ccccc1Cl	none
CC(=O)O/N=C(\N)COc1ccc(-c2nnco2)cc1	none
COc1ccc(C2C(C#N)=C3N=C(N)c4ccccc4N3C3=C2C(=O)CC(C)(C)C3)cc1 (stereo unspecified)	none
CCOC(=O)c1c(CSCc2ccc(Cl)cc2)oc2c(F)c(F)c(F)c(F)c12	none
O=C(NCCCO)C(=O)Nc1ccc(Br)cc1	none
CCOC(=O)c1c[nH]c2cc(F)c(F)cc2c1=O	none
O=C(Nc1ccc2c(c1)C(=O)OC2)c1ccno1	none
CCOC(=O)c1cc(C(C)(C)C)n(-c2ccc(N3CCOCC3)cc2)c1C	none
N#CCC(=O)Nc1cc(C(F)(F)F)ccc1Cl	none
COc1ccc(C2Oc3ccccc3C3CC(c4cc(OC)ccc4O)=NN32)c(OC)c1 (stereo unspecified)	none
COc1cc(/C=N/N=C(N)N)cc(OC)c1OC	none
Cc1[nH]c2ccccc2c1C(=O)CSc1nnc(C2CCCCC2)n1C	none
COc1ccc(COC(=O)C2=C(C)NC3=C(C(=O)CCC3)C2c2cc(OC)ccc2OC)cc1 (stereo unspecified)	none
COC(=O)c1cc([N+](=O)[O-])nn1Cc1ccccc1	none
O=C(O)/C=C/C(=O)c1ccc(C2CCCCC2)cc1	none
CCOc1cc(C2Nc3ccccc3NC3=C2C(=O)CC(c2ccccc2)C3)ccc1O (stereo unspecified)	none
CCN(CC)C(=S)Oc1ccccc1[N+](=O)[O-]	none
CCN(CC)C(=O)CN(C#N)c1nc(C)cc(C)n1	none
Cc1ccc(NC(=S)N(CCC#N)C2CCCCC2)c(C)c1	none
Cc1c(-c2ccc(-c3ccccc3F)cc2)nc2ccc(F)cc2c1C(=O)O	none
Clc1ccc(Nc2nc(-c3ccncc3)nc3ccccc23)cc1	Dicer inh 4
CN1CCN(C2Cc3ccccc3Sc3ccc(Cl)cc32)CC1 (stereo unspecified)	none
COc1ccc(-n2ccsc2=S)cc1	Dicer inh 4.7
CCOC(=O)c1cn(Cc2ccccc2)c2cc(C)nn2c1=O	none
CCOC(=O)Oc1ccc2c(=O)c(Oc3ccc(OC)cc3)c(C(F)(F)F)oc2c1	none
CC(C)OC(=O)C1C(=O)CC(C)(O)C(C(=O)OC(C)C)C1/C=C/c1ccccc1 (stereo unspecified)	none
CCOC(=O)CC(=O)CSc1nc(C)c2cc(OCC)ccc2n1	none
COC(=O)c1sc2cc(-c3ccc(F)cc3)sc2c1C	Dicer inh 3.8
CCCc1nnc(N2C(=O)c3oc4ccc(F)cc4c(=O)c3C2c2ccccc2)s1 (stereo unspecified)	none
COc1ccc(-c2cc(-c3ccccc3)nc(NS(=O)(=O)c3ccc(N)cc3)n2)cc1	none
O=C(O)CN1C(=O)c2cccc3cccc(c23)C1=O	Dicer inh 3.7
Brc1ccccc1CN1CCN(Cc2ccco2)CC1	none
O=S(=O)(c1ccc(-c2nc(-c3ccc(Cl)cc3)cs2)cc1)N1CCOCC1	none
COc1ccc(-c2noc(-c3ccc(F)cc3)n2)cc1	none
Cc1cccc(NC(=O)/C=C/C(=O)O)c1C	none
CC(C)(C)NC(=S)N/N=C/c1coc2c(Cl)cc(Cl)cc2c1=O	Dicer inh 4.8
CSc1sc(C(=O)O)c(N)c1S(=O)(=O)C(C)C	none
CCOC(=O)C1=C(C)Nc2nnnn2C1c1ccc(OCc2ccccc2)c(OC)c1 (stereo unspecified)	none
O=C(c1nc2ncccn2n1)N1CCN(C(c2ccccc2)c2ccccc2)CC1	none
O=C(O)CNC(=O)c1c(F)cccc1F	none
O=c1[nH]c2sc(-c3ccccc3)cc2c(=O)n1-c1cccc(Cl)c1	Dicer inh 4.4
O=C(C1CC1)N1c2ccccc2CCc2ccccc21	none
COc1ccc(O)c(C2=NN3C(C2)c2cc(Br)ccc2OC3c2ccsc2)c1 (stereo unspecified)	none
CCNC(=O)C(COCc1ccccc1)NC(=O)OC(C)(C)C (stereo unspecified)	none
C=CCOC(=O)C1=C(C)N=C2SCCC(=O)N2C1c1ccc(OC)cc1 (stereo unspecified)	none
O=C(Nc1c(C(=O)c2ccc(Cl)cc2)oc2ccccc12)c1ccco1	none
O=C(NC1CCCC1)NS(=O)(=O)c1ccccc1Cl	Dicer inh 3.2
CCOC(=O)C1=C(C)NC2=C(C(=O)CC(c3ccccc3)C2)C1c1ccc(O)c(OCC)c1 (stereo unspecified)	none
Cn1c(SCc2nc(-c3ccccc3)no2)nnc1-c1cccs1	Dicer inh 3.1
CC(C)C(=O)N(c1ccc2oc(=O)sc2c1)S(=O)(=O)c1ccc(Cl)cc1	none
CNC(=O)NC(=S)NC(=O)c1ccc(C)cc1	none
CSc1scc(NC(=O)Nc2ccc(OC(F)(F)F)cc2)c1S(=O)(=O)C(C)C	none
NNC(=O)Cn1nc2n(c1=O)-c1ccccc1SC2	Dicer inh 4.1
O=C1c2cccc3cccc(c23)C(=O)N1CC(=O)N1CCc2ccccc21	Dicer inh 3.8
CC(=O)NC(Nc1cccc(C(F)(F)F)c1)(C(F)(F)F)C(F)(F)F	none
Fc1ccc(C2=NN(C(=S)NCc3ccccc3)CCC2)cc1	none
Cc1nc2c(=O)n(C)c3c(c(=O)n(C)c(=O)n3C)c2o1	none
O=C(Cn1cnc([N+](=O)[O-])n1)OCCCc1ccccc1	Dicer inh 3.5
CC1CC(C)CN(c2nc3nonc3nc2N2CC(C)CC(C)C2)C1 (stereo unspecified)	none
CCOC(=O)C1=C(C)Nc2nnnn2C1c1ccccn1 (stereo unspecified)	none

Source: PubChem BioAssay
